JMJD2A Tudor: inhibitors of human JMJD2A Tudor domain; AID 504339; 390,000 compounds, 4.4% hits; Potency, µM (doses to about 114 µM), for the others: top-dose activity change, negative = inhibition, usual class: inhibitors; AlphaScreen JMJD2A-Tudor / H3K4me3 peptide binding; also: % is scaled to controls: 0 for no effect and ±100 for the full control effect; nearly all actives have a fitted effect of over 50% in size
Target sequence (O75164 whole entry, looked up, the tested form may be a part): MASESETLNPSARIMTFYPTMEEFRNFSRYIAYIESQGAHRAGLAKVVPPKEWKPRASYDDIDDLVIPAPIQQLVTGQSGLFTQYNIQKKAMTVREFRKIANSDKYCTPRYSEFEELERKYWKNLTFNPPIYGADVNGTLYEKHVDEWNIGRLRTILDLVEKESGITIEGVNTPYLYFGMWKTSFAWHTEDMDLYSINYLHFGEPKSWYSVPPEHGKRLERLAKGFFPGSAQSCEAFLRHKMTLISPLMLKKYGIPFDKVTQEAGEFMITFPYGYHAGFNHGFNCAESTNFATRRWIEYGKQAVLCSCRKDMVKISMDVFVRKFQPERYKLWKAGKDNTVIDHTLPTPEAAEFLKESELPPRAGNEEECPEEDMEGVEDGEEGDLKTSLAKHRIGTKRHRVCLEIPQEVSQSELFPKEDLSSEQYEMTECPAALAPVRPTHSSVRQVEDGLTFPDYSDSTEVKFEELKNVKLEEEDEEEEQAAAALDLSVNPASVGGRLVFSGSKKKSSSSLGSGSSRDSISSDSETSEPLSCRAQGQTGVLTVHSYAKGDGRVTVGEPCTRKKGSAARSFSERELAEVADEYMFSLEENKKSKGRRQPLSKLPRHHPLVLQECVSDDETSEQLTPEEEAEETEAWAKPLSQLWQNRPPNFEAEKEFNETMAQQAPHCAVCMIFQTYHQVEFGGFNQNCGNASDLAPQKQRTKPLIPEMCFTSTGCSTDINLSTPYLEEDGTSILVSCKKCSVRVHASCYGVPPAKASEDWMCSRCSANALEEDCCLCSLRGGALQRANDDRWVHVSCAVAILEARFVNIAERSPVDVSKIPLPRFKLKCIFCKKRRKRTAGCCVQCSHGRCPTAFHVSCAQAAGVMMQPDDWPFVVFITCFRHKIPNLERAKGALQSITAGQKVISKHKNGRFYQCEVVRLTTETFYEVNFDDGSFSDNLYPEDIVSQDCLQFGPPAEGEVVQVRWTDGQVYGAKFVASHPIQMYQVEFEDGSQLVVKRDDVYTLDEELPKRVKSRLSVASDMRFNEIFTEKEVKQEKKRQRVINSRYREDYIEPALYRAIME
HP1b binding inh: inhibitors of HP1-beta chromodomain binding to methylated histone tails; P83916; 390,000 compounds, 0.56% hits; AlphaScreen HP1-beta / biotin-H3K9me3 peptide binding; Potency, µM (doses to about 114 µM), for inactives: top-dose activity change, negative = inhibition, actives largely listed as inhibitors; also: nearly all actives have a fitted effect of over 70% in size
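HP1-beta protein (50 nM final) preincubated 30 min at room temperature with biotinylated H3(1-18)K9me3 peptide (50 nM) in PBS pH 7.4, 0.01% Tween-20, then compound added for 30 min. AlphaScreen streptavidin donor/nickel chelate acceptor beads (10 ug/mL final), 30 min dark, luminescence read.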
Sfp PPTase inh: blocks B. subtilis Sfp PPTase activity; AID 1490; 310,000 compounds, 3.5% hits; Biochemical Sfp PPTase activity, qHTS; Potency, µM, inactives show largest response in the series, negative = inhibition, usual class: inhibitors;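 also: the enzyme is Sfp with the accession as filed and its product quenches rhodamine fluorescence; 0% = enzyme reaction without inhibitor and -100% = no enzyme wells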
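Compounds were incubated with enzyme (final 15 nM) for 15 min at room temperature before substrate addition started the reaction. Fluorescence at 525 nm excitation, 598 nm emission was recorded immediately and after 30 minutes.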
BAZ2B block: blocks human BAZ2B; Q9UIF8; AlphaScreen BAZ2B-H3K14Ac peptide displacement; Potency, µM (doses to about 114 µM), without a hit: at the top dose activity change, negative = inhibition, hits mostly inhibitors; 360,000 compounds, 4.4% hits; also: % is scaled to controls: 0 for no effect and ±100 for the full control effect; nearly all actives have a fitted effect of over 60% in size
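Compounds, titrated to a top concentration of 110 uM, were incubated 30 min at room temperature with preformed BAZ2B/acetyl-K14 H3 peptide complex (50 nM each). Proximity signal was measured by AlphaScreen after 20 min with beads.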
G9a block: blocks human histone lysine methyltransferase G9a; G9a H3K9 monomethylation, AlphaScreen, 2 h; Potency, µM (series often up to 102 µM), without a hit: at the highest dose activity, negative = inhibition, most hits filed as inhibitors; 350,000 compounds, 8.8% hits; AID 504332; also: % is scaled to controls: 0 for no effect and ±100 for the full control effect; nearly all actives have a fitted effect of over 75% in size
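Readings reflect AlphaScreen signal from monomethyl-H3K9 antibody detection. HMT at 20 nM; substrate b-H3K9 500 nM; cofactor SAM 20 uM; 2 h RT reaction; compounds tested as titrations in qHTS with 15 min preincubation.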
Active calls of the source: *; ? = inconclusive; / = not tested or not shown; [ ] = another dose, or the depositor's remark. Most compounds without a hit are left out; they make up all but 12% or so of the library. Calls follow the shape of the dose curve; as a rule, active = well fitted curve in the direction sought with a large enough effect; inconclusive = small, poorly fitted or top-dose-only effect, or another doubt; inactive = no such curve, though single readings can be large; an effect the other way counts as inactive or inconclusive. Potency is read from the fitted curve at half-maximal effect.

SMILES	JMJD2A Tudor	HP1b binding inh	Sfp PPTase inh	BAZ2B block	G9a block
Cc1ccccc1-n1c(C)n[nH]c1=S	20µM*	-3.7%	79.4µM*	8.9%[57.1 µM]	22.4µM*
O=C(Oc1ccc(C(=S)N2CCCCC2)cc1)c1ccccc1	-20.6%	?	22.4µM*	-15.9%	35.5µM*
COc1cc(C(=S)N2CCOCC2)ccc1OC(=O)c1ccc([N+](=O)[O-])cc1[N+](=O)[O-]	?	-8.8%	-23.4%	-35.1%	/
Cc1ccc(S(=O)(=O)N2CCOCC2)cc1NC(=O)CN1CCN(C)CC1	-14.6%	14.0%	/	0.4%	-3.3%[59 µM]
O=C(CSc1ccc(-c2ccco2)nn1)Nc1ccccc1F	-4.6%	26.8%	31.6µM*	-16.2%	39.8µM*
CCOC(=O)c1c(C)oc2c1c(C=NC1CCS(=O)(=O)C1)c(O)c1ccccc12 (configuration not stated)	-15.2%	16.8%	11.6%	-1.2%	-136.7%
CCCCc1nnc(NC(=O)CCS(=O)(=O)Cc2ccccc2)s1	1.4%	22.4%	5.7%	-2.5%	?
Cc1ccc(NC(=S)NNC(=O)c2ccc(N3CCOCC3)c([N+](=O)[O-])c2)cc1Cl	25.1µM*	?	3.0%	?	22.4µM*
Cc1ccc(-c2nc(CS(=O)(=O)CC(=O)NCc3ccc(Cl)cc3)c(C)o2)cc1	-1.3%	19.0%	/	-9.9%	4.4%[59 µM]
CCOC(=O)c1c(C)[nH]c(N=Nc2ccccc2Cl)c1C	15.8µM*	?	?	8.91µM*	-119.3%[59 µM]
CC1(CCc2ccccc2)NC(=S)N(c2ccccc2)N1 (configuration not stated)	?	28.2%	44.7µM*	50.1µM*	10µM*
Cc1ccc2nc(NC(=O)CSCC(=O)OCC(=O)c3ccc(Br)cc3)sc2c1	?	40.4%	5.6%	-6.3%	44.7µM*
Cc1cccc(-c2nc(C#N)c(NCc3ccco3)o2)c1	-22.1%	13.2%	-5.4%	50.1µM*	44.7µM*
CN(Cc1ccco1)S(=O)(=O)c1cc(F)ccc1CN1C(=O)c2cccnc2C1=O	12.8%	42.8%	3.9%	?	1.9%
Cc1cc(NC(c2ccc(Cl)cc2)c2ccc3cccnc3c2O)no1 (configuration not stated)	?	23.5%	5.7%	44.7µM*	23.2%[59 µM]
CC1(CCc2ccccc2)NC(=S)N(c2ccc(Cl)cc2)N1 (configuration not stated)	?	34.2%	-86.5%	79.4µM*	10µM*
O=C(COc1ccc2c(c1)OCO2)Nc1nncs1	-4.2%	16.1%	-2.6%	2.6%	27.6%
COc1ccc(/C=N/Nc2nc3ccccc3o2)cc1O	-22.1%	19.5%	?	-2.5%	39.8µM*
C=CCc1cc(OC)ccc1OCCOCCN1CCc2ccccc2C1	0.891µM*	?	35.5µM*	56.2µM*	11.2µM*
Cc1ccc(S(=O)(=O)N2CCN(Cc3cc(=O)n4nc(-c5ccccc5Cl)sc4n3)CC2)cc1	5.2%	24.5%[57 µM]	/	1.8%	-5.1%[59 µM]
CN1CCN(/N=C/c2c3ccccc3c(Cl)c3ccccc23)CC1	39.8µM*	?	-20.2%	20µM*	35.5µM*
Cc1ccccc1CNC(=O)Nc1cccs1	-23.9%	?	20µM*	-28.3%	7.08µM*
Cc1ccc2nc(NC(=O)COC(=O)CSc3nc(C)cc(C)n3)sc2c1	-12.8%	33.8%	?	-37.0%	44.7µM*
CCN1C(=O)/C(=C2\SC(=S)N(CCCOC)C2=O)c2ccccc21	?	?	13.4%	?	-2.4%[12.7 µM]
COc1cc(/C=N/Nc2nc3ccccc3o2)cc(OC)c1O	?	24.6%	?	-25.2%	39.8µM*
SMILES	JMJD2A Tudor	HP1b binding inh	Sfp PPTase inh	BAZ2B block	G9a block
O=C(/C=C/c1ccc2c(c1)OCO2)Nc1c(C(=O)O)[nH]c2ccccc12	?	-16.4%	5.6%	?	11.2µM*
CCCCC[C@@H]1C=C(C(=O)O)[C@H](c2ccc(C)cc2)N1S(=O)(=O)c1ccc(C)cc1	89.1µM*	-0.2%	/	/	/
Cc1ccc2c(c1)c1c(n2CC(O)CNC2CCCC2)CCCC1 (configuration not stated)	17.8µM*	?	-5.5%	44.7µM*	20µM*
Cc1cc([N+](=O)[O-])nn1CC(=O)N(C)C1CCCCC1	-11.3%	3.4%	8.7%	2.8%	19.6%
CCN(C(=S)Nc1cc(S(=O)(=O)N2CCOCC2)ccc1Cl)c1cccc2ccccc12	-25.3%	-23.7%	3.98µM*	?	1.78µM*
COCCN1CCn2c(nc3cc(NC(=O)c4cccs4)ccc32)C1	-11.6%	16.2%	-9.2%	-33.5%	20µM*
O=C(CSc1nc2ccc(Cl)cc2[nH]1)c1c[nH]c2ccccc12	-9.9%	30.2%	22.7%	-18.7%	20µM*
CCCOc1ccc(/C=N/NC(=O)c2ccc3c(c2)OCO3)c(OCCC)c1	-4.9%	31.1%	-4.5%	-1.1%	46.8%
CC(C)CN(C(=O)COC(=O)CCCc1c[nH]c2ccccc12)c1c(N)n(Cc2ccccc2)c(=O)[nH]c1=O	-11.8%	19.4%	22.4%	-9.3%	/
COc1cccc(Nc2ccccc2C(=O)O)c1	-17.2%	13.1%	11.4%	?	39.8µM*
COc1cccc(CN2CCN(C(=O)CC(C)C)CC2)c1	5.62µM*	-57.2%	-13.8%	56.2µM*	17.8µM*
CC(C)CC(OC(=O)CNC(=O)c1ccccc1)C(=O)Nc1cc(C(F)(F)F)ccc1Cl (configuration not stated)	-9.6%	/	/	/	/
CCN(CC)CCN1C(=O)C(O)=C(C(=O)c2sc(C)nc2C)C1c1cccnc1 (configuration not stated)	-18.1%	7.1%	1.8%	1.2%	-28.0%[12.7 µM]
O=C(NCCc1ccccc1)c1nc2nc(-c3cccs3)cc(C(F)(F)F)n2n1	?	50.3%	?	50.1µM*	-44.5%[59 µM]
CCC(=O)Nc1nc(C)c(-c2csc(Nc3cccc(O)c3)n2)s1	39.8µM*	-14.3%	?	?	39.8µM*
Cc1oc2c(c1C(=O)NCc1cc(C(=O)O)co1)CCCC2	-6.9%[57.1 µM]	43.9%	1.4%	-0.5%	-3.3%
O=C(Cc1ccccc1)N/N=C/c1ccc(OC(=O)/C=C\c2ccco2)cc1	0.0%	21.3%	9.4%	-0.5%	?
CC(C)n1cnc2cc(NC(=O)c3ccco3)ccc21	-15.4%	-2.7%	-8.5%	5.7%	-34.6%
O=C(C[n+]1cccc2ccccc21)c1ccc(NC(=O)c2ccccc2)cc1	-8.7%	39.5%	5.0%	-24.5%	25.1µM*
O=C(Nc1nc2ccccc2[nH]1)C1CCN(C(=O)c2ccc(F)cc2)CC1	?	12.0%	/	3.6%	39.8µM*

Screens (PubChem BioAssay)
